Test results from the supplement of paper PMC10849652.
Of roughly 7,900 targets only a part is listed; those with a hit were picked by preference. About 0.6% of all pairs of compound and target were hits. A number with no mark means an inactive call.

Tests used:
Experiment in all cases: log2 fold change, soluble protein after heating vs DMSO (PISA); higher = thermal stabilisation; K562 cells, 10 uM, 30 min; active = over 0.2 and 3.5 SD of the protein, either way, in both replicates (recomputed)
[1] = compound: Cc1ccc(NC(=O)c2ccc(CN3CC[C@H](N(C)C)C3)c(C(F)(F)F)c2)cc1Nc1nccc(-c2cncnc2)n1 [bafetinib]
How it was run: (§1)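 Quantification of soluble protein used TMTpro 16plex LC-MS/MS, with channel sums equalised. Samples were the supernatant after 21,000xg for 90 min of pooled aliquots from K562 cells (2×10^6 cells/mL) treated with 10 μM compound for 30 min, heated for 3 min over 48°C-58°C, and extracted in PBS with 0.5% NP-40 at 4°C. Values, from duplicates, describe thermal stability against control samples on a log2 fold-change scale.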

[2] = compound: Cc1cccc(CC(=O)N2CCc3c2ccc(-c2cn(C)c4ncnc(N)c24)c3F)n1
How it was run: as §1

[3] = compound: Cc1cn(-c2cc(NC(=O)c3ccc(C)c(Nc4nccc(-c5cccnc5)n4)c3)cc(C(F)(F)F)c2)cn1 [nilotinib]
How it was run: as §1

[4] = compound: Cc1nc(Nc2n[nH]c3c2CN(C(=O)N[C@H](CN(C)C)c2ccccc2)C3(C)C)c2sccc2n1
How it was run: as §1

[5] = compound: Cc1nc(Nc2ncc(C(=O)Nc3c(C)cccc3Cl)s2)cc(N2CCN(CCO)CC2)n1 [dasatinib]
How it was run: as §1

[6] = compound: Cc1ncc(-c2ccnc(Nc3ccc(S(C)(=O)=O)cc3)n2)n1C(C)C
How it was run: as §1

[7] = compound: Cn1cc(-c2ccc3c(c2)CCN3C(=O)Cc2cccc(C(F)(F)F)c2)c2c(N)ncnc21
How it was run: as §1

[8] = compound: Cn1cc(-c2ccc3nnc(C(F)(F)c4ccc5ncccc5c4)n3n2)cn1
How it was run: as §1

[9] = compound: Cn1cncc1[C@@](N)(c1ccc(Cl)cc1)c1ccc2c(c1)c(-c1cccc(Cl)c1)cc(=O)n2C [tipifarnib]
How it was run: as §1

[10] = compound: FC(F)(F)c1ccc(/C=C/c2nc(COc3ccc(CCCCn4ccnn4)cc3)co2)cc1 [mubritinib]
How it was run: as §1

[11] = compound: NC(=O)Nc1cc(-c2cccc(F)c2)sc1C(=O)N[C@H]1CCCNC1
How it was run: as §1

[12] = compound: NC(=O)c1cnc(N[C@@H]2CCCC[C@@H]2N)nc1Nc1cccc(-n2nccn2)c1
How it was run: as §1

[13] = compound: NC1(c2ccc(-c3nc4ccn5c(=O)[nH]nc5c4cc3-c3ccccc3)cc2)CCC1
How it was run: as §1

[14] = compound: NCC(=O)Nc1ccc(-n2nc(C(F)(F)F)cc2-c2ccc3c(ccc4ccccc43)c2)cc1
How it was run: as §1

[15] = compound: Nc1ccccc1NC(=O)c1ccc(CNC(=O)OCc2cccnc2)cc1 [entinostat]
How it was run: as §1

[16] = compound: O=C(CCCCCCC(=O)Nc1ccccc1)NO [vorinostat]
How it was run: as §1

[17] = compound: O=C(CCCCCCNC(=O)c1cnc(N(c2ccccc2)c2ccccc2Cl)nc1)NO [citarinostat]
How it was run: as §1

[18] = compound: O=C(O)c1ccc2c(c1)nc(Nc1cccc(Cl)c1)c1ccncc12 [silmitasertib]
How it was run: as §1

[19] = compound: O=C1NC(=O)C(c2cnc3ccccn23)=C1c1cn2c3c(cc(F)cc13)CN(C(=O)N1CCCCC1)CC2
How it was run: as §1

[20] = compound: c1cc(OCCN2CCCCC2)cc(-c2n[nH]c3ccc(-c4nnc[nH]4)cc23)c1
How it was run: as §1

Chain of UniProt O15162 (O15162 whole entry, looked up): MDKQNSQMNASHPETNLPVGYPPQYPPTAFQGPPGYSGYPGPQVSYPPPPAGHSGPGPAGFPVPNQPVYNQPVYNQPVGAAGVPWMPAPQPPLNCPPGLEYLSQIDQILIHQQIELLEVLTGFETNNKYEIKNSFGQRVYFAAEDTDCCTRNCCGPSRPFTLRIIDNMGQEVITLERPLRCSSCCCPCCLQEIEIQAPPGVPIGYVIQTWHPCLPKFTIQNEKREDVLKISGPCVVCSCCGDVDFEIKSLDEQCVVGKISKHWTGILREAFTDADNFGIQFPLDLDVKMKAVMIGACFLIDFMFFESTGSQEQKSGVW
Chain of UniProt Q86W56 (Q86W56 whole entry, looked up): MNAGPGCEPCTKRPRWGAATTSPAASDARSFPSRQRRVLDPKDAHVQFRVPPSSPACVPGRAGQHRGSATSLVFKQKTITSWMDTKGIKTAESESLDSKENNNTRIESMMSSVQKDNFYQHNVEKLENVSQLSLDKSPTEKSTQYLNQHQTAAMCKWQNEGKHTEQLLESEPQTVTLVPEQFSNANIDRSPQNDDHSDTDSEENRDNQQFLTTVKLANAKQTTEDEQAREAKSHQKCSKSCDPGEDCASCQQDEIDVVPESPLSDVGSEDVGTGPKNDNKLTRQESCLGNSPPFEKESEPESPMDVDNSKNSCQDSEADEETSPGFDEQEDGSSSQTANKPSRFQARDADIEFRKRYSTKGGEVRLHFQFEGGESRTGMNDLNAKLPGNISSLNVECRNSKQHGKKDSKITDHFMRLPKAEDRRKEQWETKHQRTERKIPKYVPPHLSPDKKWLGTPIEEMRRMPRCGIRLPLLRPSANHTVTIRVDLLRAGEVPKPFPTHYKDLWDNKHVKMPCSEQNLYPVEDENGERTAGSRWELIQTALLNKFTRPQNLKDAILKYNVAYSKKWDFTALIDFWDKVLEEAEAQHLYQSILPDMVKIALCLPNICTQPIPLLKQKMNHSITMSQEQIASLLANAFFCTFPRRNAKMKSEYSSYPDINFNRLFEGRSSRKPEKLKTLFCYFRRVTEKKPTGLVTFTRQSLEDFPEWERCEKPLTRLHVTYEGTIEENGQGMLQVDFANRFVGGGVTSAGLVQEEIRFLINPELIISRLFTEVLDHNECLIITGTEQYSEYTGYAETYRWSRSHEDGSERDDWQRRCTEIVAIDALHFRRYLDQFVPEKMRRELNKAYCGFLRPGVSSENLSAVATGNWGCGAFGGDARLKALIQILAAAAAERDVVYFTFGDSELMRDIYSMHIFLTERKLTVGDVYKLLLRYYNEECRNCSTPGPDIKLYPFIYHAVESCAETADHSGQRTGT
Chain of UniProt O15067 (O15067 whole entry, looked up): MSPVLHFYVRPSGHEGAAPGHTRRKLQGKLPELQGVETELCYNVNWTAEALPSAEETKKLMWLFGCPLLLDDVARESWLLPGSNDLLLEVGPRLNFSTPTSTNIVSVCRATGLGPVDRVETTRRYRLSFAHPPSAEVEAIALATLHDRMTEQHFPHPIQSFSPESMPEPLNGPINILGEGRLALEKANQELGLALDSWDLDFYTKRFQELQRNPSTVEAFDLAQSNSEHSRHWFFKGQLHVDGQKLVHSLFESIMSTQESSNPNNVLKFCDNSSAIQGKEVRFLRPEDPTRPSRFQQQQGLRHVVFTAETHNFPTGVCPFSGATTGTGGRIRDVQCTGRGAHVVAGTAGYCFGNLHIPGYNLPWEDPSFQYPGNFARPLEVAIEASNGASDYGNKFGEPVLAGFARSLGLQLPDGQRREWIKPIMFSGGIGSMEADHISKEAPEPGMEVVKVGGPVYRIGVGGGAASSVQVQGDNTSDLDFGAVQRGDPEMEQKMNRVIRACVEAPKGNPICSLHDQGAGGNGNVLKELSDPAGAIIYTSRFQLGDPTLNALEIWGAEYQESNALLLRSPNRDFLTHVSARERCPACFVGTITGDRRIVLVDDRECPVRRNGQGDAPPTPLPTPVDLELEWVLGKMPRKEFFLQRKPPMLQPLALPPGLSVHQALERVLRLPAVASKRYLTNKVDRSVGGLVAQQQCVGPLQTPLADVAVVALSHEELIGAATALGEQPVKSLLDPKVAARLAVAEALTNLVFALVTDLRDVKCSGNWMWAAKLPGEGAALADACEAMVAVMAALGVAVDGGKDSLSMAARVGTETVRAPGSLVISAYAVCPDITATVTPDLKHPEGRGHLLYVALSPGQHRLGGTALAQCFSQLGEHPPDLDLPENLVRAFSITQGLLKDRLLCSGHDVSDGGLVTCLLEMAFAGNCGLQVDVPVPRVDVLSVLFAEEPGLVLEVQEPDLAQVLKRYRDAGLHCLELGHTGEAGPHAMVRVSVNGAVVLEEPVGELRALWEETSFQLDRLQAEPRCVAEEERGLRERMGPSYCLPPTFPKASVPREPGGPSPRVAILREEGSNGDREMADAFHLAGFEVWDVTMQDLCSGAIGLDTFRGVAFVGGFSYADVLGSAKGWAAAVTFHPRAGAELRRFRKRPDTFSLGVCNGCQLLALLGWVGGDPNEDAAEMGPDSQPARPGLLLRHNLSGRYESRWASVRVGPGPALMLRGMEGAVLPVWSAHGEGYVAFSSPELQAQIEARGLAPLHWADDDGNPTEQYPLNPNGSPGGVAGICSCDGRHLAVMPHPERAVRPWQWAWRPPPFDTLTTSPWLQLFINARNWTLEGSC
Chain of UniProt P42338 (P42338 whole entry, looked up): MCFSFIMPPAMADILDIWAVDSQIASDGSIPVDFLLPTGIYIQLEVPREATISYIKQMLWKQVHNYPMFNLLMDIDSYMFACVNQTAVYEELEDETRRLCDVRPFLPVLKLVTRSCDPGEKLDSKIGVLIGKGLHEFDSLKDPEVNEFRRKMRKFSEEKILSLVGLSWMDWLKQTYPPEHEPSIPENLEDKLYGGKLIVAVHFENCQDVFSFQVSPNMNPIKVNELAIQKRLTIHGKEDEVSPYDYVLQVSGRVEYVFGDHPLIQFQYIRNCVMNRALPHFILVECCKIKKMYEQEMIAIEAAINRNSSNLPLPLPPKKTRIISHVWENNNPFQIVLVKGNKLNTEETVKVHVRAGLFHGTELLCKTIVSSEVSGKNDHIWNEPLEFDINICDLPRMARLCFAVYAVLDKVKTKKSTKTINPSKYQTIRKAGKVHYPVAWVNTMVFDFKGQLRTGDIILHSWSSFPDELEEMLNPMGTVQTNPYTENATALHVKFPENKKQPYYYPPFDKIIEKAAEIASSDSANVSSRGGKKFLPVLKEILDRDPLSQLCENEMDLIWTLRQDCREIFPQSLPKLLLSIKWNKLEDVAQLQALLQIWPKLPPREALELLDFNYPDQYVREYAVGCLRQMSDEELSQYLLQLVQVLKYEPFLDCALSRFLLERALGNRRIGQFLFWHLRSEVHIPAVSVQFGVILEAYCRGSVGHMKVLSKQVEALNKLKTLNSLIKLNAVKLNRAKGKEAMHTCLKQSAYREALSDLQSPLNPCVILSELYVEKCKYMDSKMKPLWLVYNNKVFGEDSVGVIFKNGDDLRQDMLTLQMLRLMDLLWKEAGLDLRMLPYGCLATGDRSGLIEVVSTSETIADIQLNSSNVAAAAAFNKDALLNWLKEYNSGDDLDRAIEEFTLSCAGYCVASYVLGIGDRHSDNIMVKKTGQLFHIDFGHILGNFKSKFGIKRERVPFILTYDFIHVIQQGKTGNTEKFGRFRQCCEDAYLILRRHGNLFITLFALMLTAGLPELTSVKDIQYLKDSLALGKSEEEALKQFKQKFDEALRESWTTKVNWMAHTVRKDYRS
Chain of UniProt P78356 (P78356 whole entry, looked up): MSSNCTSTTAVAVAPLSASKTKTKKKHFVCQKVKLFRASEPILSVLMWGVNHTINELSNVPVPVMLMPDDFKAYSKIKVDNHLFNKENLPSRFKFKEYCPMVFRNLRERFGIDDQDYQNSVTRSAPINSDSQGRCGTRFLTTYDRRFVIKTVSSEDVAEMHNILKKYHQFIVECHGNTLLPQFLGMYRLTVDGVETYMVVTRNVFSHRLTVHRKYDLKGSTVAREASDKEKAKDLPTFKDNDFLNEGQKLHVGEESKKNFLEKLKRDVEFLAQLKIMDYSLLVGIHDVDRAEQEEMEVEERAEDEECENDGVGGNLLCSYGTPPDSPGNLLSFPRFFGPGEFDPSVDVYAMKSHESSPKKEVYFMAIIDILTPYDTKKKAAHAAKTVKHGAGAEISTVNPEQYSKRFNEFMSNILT
Chain of UniProt O95453 (O95453 whole entry, looked up): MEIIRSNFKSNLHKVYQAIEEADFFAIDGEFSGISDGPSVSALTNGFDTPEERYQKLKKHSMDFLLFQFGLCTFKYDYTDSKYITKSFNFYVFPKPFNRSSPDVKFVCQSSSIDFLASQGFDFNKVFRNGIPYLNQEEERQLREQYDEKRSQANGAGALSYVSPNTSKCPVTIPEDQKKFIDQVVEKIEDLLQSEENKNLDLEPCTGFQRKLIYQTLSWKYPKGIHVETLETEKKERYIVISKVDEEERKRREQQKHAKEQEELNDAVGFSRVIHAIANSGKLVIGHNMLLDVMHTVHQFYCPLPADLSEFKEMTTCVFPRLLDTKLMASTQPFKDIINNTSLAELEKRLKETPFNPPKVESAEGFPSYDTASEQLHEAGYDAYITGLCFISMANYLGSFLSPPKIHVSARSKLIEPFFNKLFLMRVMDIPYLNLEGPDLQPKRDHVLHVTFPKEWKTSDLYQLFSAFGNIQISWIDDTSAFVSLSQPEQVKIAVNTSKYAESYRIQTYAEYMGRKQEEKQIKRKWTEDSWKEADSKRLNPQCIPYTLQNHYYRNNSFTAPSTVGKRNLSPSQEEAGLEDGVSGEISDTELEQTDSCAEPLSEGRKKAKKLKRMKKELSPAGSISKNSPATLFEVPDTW
Chain of UniProt Q8WUK0 (Q8WUK0 whole entry, looked up): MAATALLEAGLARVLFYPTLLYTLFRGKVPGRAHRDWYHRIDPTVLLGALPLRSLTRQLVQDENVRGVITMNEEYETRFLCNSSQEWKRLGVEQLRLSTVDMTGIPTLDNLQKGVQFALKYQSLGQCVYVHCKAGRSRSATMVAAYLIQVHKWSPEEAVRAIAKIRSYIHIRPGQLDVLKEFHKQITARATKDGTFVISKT

Target	log2 fold change [1]	log2 fold change [2]	log2 fold change [3]	log2 fold change [4]	log2 fold change [5]	log2 fold change [6]	log2 fold change [7]	log2 fold change [8]	log2 fold change [9]	log2 fold change [10]	log2 fold change [11]	log2 fold change [12]	log2 fold change [13]	log2 fold change [14]	log2 fold change [15]	log2 fold change [16]	log2 fold change [17]	log2 fold change [18]	log2 fold change [19]	log2 fold change [20]
PIP4K2B (UniProt P78356)	0.258	0.011	0.085	0.05	0.139	0.538 (active)	0.055	0.172	-0.03	-0.083	0.06	0.083	-0.053	0.118	0.096	0.053	-0.009	0.202	0.044	0.069
PLK1 (UniProt P53350)	-0.048	0.003	-0.062	-1.37 (active)	-0.125	0.152	0.006	-0.013	0.019	0.003	-0.399 (active)	0.033	-0.024	0.005	-0.005	0.002	0.019	-0.135	0.032	-0.103
PPP1R12A (UniProt O14974)	-0.041	-0.02	-0.027	-0.302	-0.108	-0.118	-0.002	0.02	-0.023	0.07	-0.428 (active)	-0.358	-0.137	-0.012	0.041	0.017	0.078	0.051	-0.01	-0.369
PIK3CB (UniProt P42338)	-0.075	0.028	-0.084	-0.056	-0.209	0.034	-0.002	0.049	-0.105	0.037	-0.057	-0.106	-0.008	-0.102	0.014	0.001	0.003	-0.053	-0.039	-0.049
PPM1G (UniProt O15355)	0.001	0.048	-0.041	-0.05	-0.097	0	0.096	0.117	-0.133	0.105	-0.147	-0.086	-0.018	-0.181	0.017	0.079	0.033	0.031	-0.114	-0.102
PPP1CA (UniProt P62136)	-0.053	-0.001	-0.002	-0.006	0.008	-0.011	0.018	0.065	0.023	0.065	-0.036	-0.051	-0.019	-0.02	-0.012	-0.023	0.034	0	0.007	-0.045
PLSCR1 (UniProt O15162)	0.011	0.002	-0.004	-0.022	0.052	-0.032	0.024	0.048	0.036	0.148	-0.092	-0.005	-0.111	-0.068	-0.212	-0.082	0.05	0.022	-0.081	-0.096
PUM1 isoform 3 (UniProt Q14671)	-0.062	0.006	-0.047	-0.066	-0.044	-0.014	0.01	0	-0.015	0.007	0	-0.032	-0.082	-0.015	0.034	0.108	-0.008	0.01	-0.028	-0.007
PTP4A1 (UniProt Q93096)	-0.023	0.013	0.039	-0.049	0.108	-0.299 (active)	0.181	0.093	-0.005	0.074	-0.035	-0.202	-0.007	0.016	0.039	-0.029	0.063	-0.001	-0.075	0.059
PSMC1 (UniProt P62191)	0.065	0.02	-0.025	0.062	0.036	-0.014	-0.082	0	0.087	-0.015	0.011	0.029	0.014	0.043	-0.013	-0.013	-0.032	0.001	0.026	-0.047
PFAS (UniProt O15067)	0.033	0.311	-0.359 (active)	-0.113	-0.003	0.059	0.341 (active)	0.06	0.018	0.52 (active)	0.06	-0.075	-0.012	-0.054	0.134	0.042	0.049	-0.119	-0.052	0.142
PARN (UniProt O95453)	-0.104	0.019	-0.018	-0.073	-0.182	-0.011	-0.003	0.018	-0.01	0.076	0.012	-0.042	-0.1	-0.087	0.015	0.03	0.056	0.028	-0.069	-0.082
POLR2M (UniProt P0CAP2)	-0.029	-0.015	-0.011	0.034	0.055	0.138	-0.051	-0.024	0.035	-0.037	-0.03	0.035	-0.045	-0.085	-0.032	-0.091	-0.019	0.043	0.009	-0.008
PGGT1B (UniProt P53609)	-0.069	-0.024	-0.007	-0.059	0.075	0.009	-0.027	0.004	0.134	0.062	-0.048	-0.014	-0.062	-0.021	-0.047	-0.046	0.038	0.021	0.02	-0.042
PTPMT1 (UniProt Q8WUK0)	-0.16	-0.003	0.069	-0.013	-0.138	0.029	-0.056	-0.132	0.026	-0.006	-0.087	-0.264	-0.263	-0.166	0.073	0.049	0.014	0.032	-0.015	-0.082
PARG (UniProt Q86W56)	0.166	0.118	0.004	-0.123	-0.162	-0.025	0.093	-0.015	-0.061	0.061	0.141	0.001	-0.113	-0.013	0.12	0.157	0.067	0.048	0.065	-0.091
